# According to the supplement of paper PMC6555819:
# Assays:
# Assay in all cases: PBM binding z-score (relative to random genomic background probes); higher = stronger binding; sequences stand for … in GC…GCGATTGACAGCGTAGAATGAAGG
# [1] = test system: PPARg:RXRa DBDmut IVT, anti-RXR (DBD mutation: RXRa K156A/R161A, NR concentration 270 nM, RXRa partner concentration 90 nM)
# Procedure, shortened: (§1)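 Antibodies against each partner of ligand-free nuclear receptor dimers (one per run) detected binding on custom Agilent 4×180K protein-binding microarrays after 1 h incubation. The double-stranded probes had 34-nt variable regions carrying direct-repeat seeds, single-nucleotide variants, half-site ablations and random human genomic background sequences. Binding z-scores, from regression-normalized fluorescence, use the random background probes as reference.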
# [2] = test system: PPARg:RXRa IVT, anti-PPARg (NR concentration 270 nM, RXRa partner concentration 90 nM)
# Procedure, shortened: as §1
# [3] = test system: PPARg DBDmut:RXRa IVT, anti-PPARg (DBD mutation: PPARg1 K132A/R137A, NR concentration 270 nM, RXRa partner concentration 90 nM)
# Procedure, shortened: as §1
# [4] = test system: PPARg DBDmut IVT, anti-PPARg (DBD mutation: PPARg1 K132A/R137A, NR concentration 270 nM)
# Procedure, shortened: as §1
# [5] = test system: PPARg homodimer (NR concentration 180 nM)
# Procedure, shortened: as §1
# [6] = test system: PXR:RXRa (NR concentration 270 nM, RXRa partner concentration 90 nM)
# Procedure, shortened: as §1
# [7] = test system: PXR homodimer (NR concentration 270 nM)
# Procedure, shortened: as §1
# [8] = test system: RARa:RXR (NR concentration 270 nM, RXRa partner concentration 90 nM)
# Procedure, shortened: as §1
# [9] = test system: RARa homodimer (NR concentration 270 nM)
# Procedure, shortened: as §1
# [10] = test system: RARb:RXRa (NR concentration 270 nM, RXRa partner concentration 90 nM)
# Procedure, shortened: as §1
# [11] = test system: RARb homodimer (NR concentration 270 nM)
# Procedure, shortened: as §1
# [12] = test system: RARg homodimer (NR concentration 270 nM)
# Procedure, shortened: as §1
# [13] = test system: RXRa DBDmut IVT, anti-RXR (DBD mutation: RXRa K156A/R161A, NR concentration 90 nM)
# Procedure, shortened: as §1
# [14] = test system: RXRa homodimer (NR concentration 180 nM)
# Procedure, shortened: as §1
# [15] = test system: THRa:RXRa (NR concentration 90 nM, RXRa partner concentration 90 nM)
# Procedure, shortened: as §1
# [16] = test system: THRa homodimer (NR concentration 90 nM)
# Procedure, shortened: as §1
# [17] = test system: VDR homodimer (NR concentration 270 nM)
# Procedure, shortened: as §1
# [18] = test system: VDR:RXRa (NR concentration 270 nM, RXRa partner concentration 90 nM)
# Procedure, shortened: as §1
Sequence,PBM binding z-score [1],PBM binding z-score [2],PBM binding z-score [3],PBM binding z-score [4],PBM binding z-score [5],PBM binding z-score [6],PBM binding z-score [7],PBM binding z-score [8],PBM binding z-score [9],PBM binding z-score [10],PBM binding z-score [11],PBM binding z-score [12],PBM binding z-score [13],PBM binding z-score [14],PBM binding z-score [15],PBM binding z-score [16],PBM binding z-score [17],PBM binding z-score [18]
CCTACTGGGCCAAAGGCCATTGATTCCAATGCTC,3.67,4.27,-1.16,-0.289,0.544,-0.131,-0.371,0.0662,-0.609,0.924,0.736,0.568,-0.726,-0.132,-0.0621,-0.567,-0.468,
CGTCCAAGGTCATGGGAGGTCAGTGAAGACAGAT,2.93,4.47,0.44,-0.0199,4.73,7.17,5.18,6.5,2.4,5.61,5.85,7.97,3.73,7.56,5.51,3.83,4.5,
CGAACTAGGTCATCGAGGACAGTGAATACATTGA,8.15,8.47,2.12,2.09,1.73,2.62,2.57,2.26,0.951,4,3.3,5.19,2.23,3.01,4.11,2.51,2.73,6.12
ACTCGGAGGACAAACGTCAGAGCTACGCCAGTGA,-0.0796,-0.507,-0.617,-0.00127,-0.209,-0.77,-0.0928,-0.299,-0.122,0.951,0.0238,1.15,0.497,-0.425,0.312,-0.476,-0.183,-0.401
AATACAGGGTCCTCGTAGGCCAGAGTACGCACAG,-0.234,0.716,-0.242,0.0325,-0.0615,-0.282,-0.0675,-0.118,-0.348,0.268,0.334,0.183,-0.129,0.449,1.16,0.203,0.487,
ATCGAAACGTCGTGAGGTGAGTATACAGAAAGGC,-0.959,0.149,1.07,-0.047,-0.199,-0.306,-0.433,0.0512,-0.494,-0.0846,-0.153,0.49,-0.879,0.393,1.63,0.771,-0.417,
CGAACTAGGTCAACGACAGTGAATCTCCGCACGC,7.66,7.96,4.33,5.05,2.87,0.983,-0.0485,1.99,-0.0648,3.83,2.87,4.2,1.61,2.45,2.54,1.08,0.435,
ATCGAAAGGTCGAAAGTGAGTATACCCACCCGAA,-0.0216,1.35,1.11,0.905,0.0924,2.02,0.265,2.62,0.478,3.19,1.74,3.15,1.22,3.52,1.51,-0.286,0.782,
CAGCCTAGTTCAGGGCCAGTATAGGAGGAACGTT,-0.416,-0.592,-0.87,-0.941,-0.37,-0.0793,0.431,-0.13,-0.131,1.05,0.7,0.665,0.532,0.15,-0.00106,-0.234,0.209,
AACGAAAGGTCGACGAGGTGAGTATACACCGTTT,0.793,1.94,0.978,0.568,1.32,2.95,0.578,3.56,0.305,3.91,3,3.73,1.64,4.41,3.85,0.519,0.772,
CGTCCAAGGTCACCAGGTCAGTGAAAGCGACGTG,4.53,5.56,0.432,-0.2,5.06,5.13,1.21,6.39,2.58,5.42,5.13,7.7,3.61,7.13,4.45,4.12,3.44,
CCTACTGGGCCAAAGGACATTGATTCCAATGCTC,4.14,4.09,-0.131,-0.115,0.47,-0.488,-0.554,-0.324,-0.235,0.93,0.475,0.664,-0.27,0.166,-0.11,-0.145,-0.13,
CCTCGGAGGACAACAGGAGGTCAAAGCTGCCAGA,0.133,1.07,-0.509,-2.06,2.31,4.04,1.35,4.12,0.524,3.25,3.77,3.86,0.524,3.56,3.43,1.34,2.4,
CCTTACGGGTCAGGGTTATAGCACGGGTGGTACG,0.748,2.22,-0.0775,-0.847,1.81,2.25,-0.00485,3.06,0.308,3.41,2.89,3.8,-0.999,3.87,2.29,0.154,0.894,
GATACAGGGTCAACTAGAGGCCAGAGTATGGAAA,2.63,3.97,1.7,0.682,3.88,4.77,0.995,6.02,0.807,4.8,3.92,5.56,2.92,6.53,3.79,0.92,2.44,
CCTTACGGGTCACTGACAGGTCATAGCATTTGGA,3.69,3.99,0.0751,0.785,4.06,5.34,0.53,6.69,1.34,4.53,4.59,5.71,1.79,6.67,3.98,0.878,2.15,
